The list is not random: actives were taken first. Their share in the collection is about 1.3%.
SRC1 inh: inhibitors of human steroid receptor coactivator 1 (SRC1). HEK293 GAL4-SRC1 luciferase reporter, luminescence. Q15788. inhibition, % at 3.6 µM. AID 588354. 360,000 compounds, 0.12% hits;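 active = inhibition above the campaign mean plus 3 SD, with each screening campaign given its own cutoff, cut at about 60% in these data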
Target sequence (Q15788 whole entry, looked up, the tested form may be a part): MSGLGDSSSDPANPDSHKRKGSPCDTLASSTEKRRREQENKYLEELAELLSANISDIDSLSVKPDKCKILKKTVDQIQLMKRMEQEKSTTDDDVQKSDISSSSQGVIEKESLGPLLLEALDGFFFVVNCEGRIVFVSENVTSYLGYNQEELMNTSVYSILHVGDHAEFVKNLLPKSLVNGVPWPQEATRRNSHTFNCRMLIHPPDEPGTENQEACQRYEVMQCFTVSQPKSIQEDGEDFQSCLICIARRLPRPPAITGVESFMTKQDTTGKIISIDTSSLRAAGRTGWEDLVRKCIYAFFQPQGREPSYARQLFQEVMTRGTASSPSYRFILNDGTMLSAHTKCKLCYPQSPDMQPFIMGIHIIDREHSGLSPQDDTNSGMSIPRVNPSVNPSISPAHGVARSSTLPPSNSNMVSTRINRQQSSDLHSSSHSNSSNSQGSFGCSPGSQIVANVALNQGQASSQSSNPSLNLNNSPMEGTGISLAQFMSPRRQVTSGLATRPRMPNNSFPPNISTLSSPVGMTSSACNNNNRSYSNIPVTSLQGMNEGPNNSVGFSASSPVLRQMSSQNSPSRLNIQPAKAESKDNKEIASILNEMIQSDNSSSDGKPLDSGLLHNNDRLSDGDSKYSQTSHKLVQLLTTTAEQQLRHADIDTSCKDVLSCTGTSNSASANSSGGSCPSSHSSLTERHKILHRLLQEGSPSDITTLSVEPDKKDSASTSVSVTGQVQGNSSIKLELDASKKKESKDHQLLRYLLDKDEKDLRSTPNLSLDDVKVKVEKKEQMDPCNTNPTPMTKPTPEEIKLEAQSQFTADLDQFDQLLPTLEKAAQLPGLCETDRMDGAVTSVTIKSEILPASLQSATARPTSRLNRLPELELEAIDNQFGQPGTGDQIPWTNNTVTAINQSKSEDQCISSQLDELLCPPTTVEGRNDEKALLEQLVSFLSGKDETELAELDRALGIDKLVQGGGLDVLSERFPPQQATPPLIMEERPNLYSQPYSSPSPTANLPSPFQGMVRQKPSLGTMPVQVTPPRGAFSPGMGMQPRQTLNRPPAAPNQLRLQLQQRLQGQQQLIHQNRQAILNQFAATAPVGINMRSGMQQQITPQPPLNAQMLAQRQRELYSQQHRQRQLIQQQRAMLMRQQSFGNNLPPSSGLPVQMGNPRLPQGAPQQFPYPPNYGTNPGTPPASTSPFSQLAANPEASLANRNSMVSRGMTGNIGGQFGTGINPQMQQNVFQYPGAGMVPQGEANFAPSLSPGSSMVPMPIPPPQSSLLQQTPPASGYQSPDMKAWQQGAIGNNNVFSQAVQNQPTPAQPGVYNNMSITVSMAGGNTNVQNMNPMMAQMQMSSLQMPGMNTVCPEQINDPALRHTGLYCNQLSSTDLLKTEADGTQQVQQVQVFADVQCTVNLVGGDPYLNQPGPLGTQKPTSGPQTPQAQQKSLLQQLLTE
SRC3 inh: inhibits human SRC3 coactivator; HEK293 GAL4-SRC3 luciferase reporter, luminescence; AID 588352; inhibition, % at 3.6 µM; 360,000 compounds, 0.17% hits;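 active = inhibition above a per-campaign cutoff, the mean of all compounds plus 3 SD, cut at about 60% in these data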;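 note: higher means less SRC3-driven luciferase light from the GAL4 reporter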
COUP-TFII inh: inhibitors of human COUP-TFII (NR2F2); P24468; HEK293T NGFI-A luciferase reporter, luminescence; inhibition, % at 8.6 µM; 370,000 compounds, 0.7% hits;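 active = inhibition above a per-plate cutoff, mean inhibition of test wells between control levels plus 3 SD, cut at about 38% in these data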;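 note: cells cotransfected with COUP-TFII expression vector driving the NGFI-A reporter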
SRC2 inh: inhibits human steroid receptor coactivator 2; HEK293 GAL4-SRC2 luciferase reporter, luminescence; inhibition, % at 9 µM; 370,000 compounds, 0.17% hits; AID 651957;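 active = inhibition above the mean inhibition of all tested compounds plus 3 SD, set per campaign, cut at about 52% in these data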
NR5A2 inv ag: inverse agonists of human LRH-1 (NR5A2); HEK293T StAR-luciferase reporter, LRH-1 transfected, 24 h; 360,000 compounds, 0.13% hits; AID 602396; inhibition, % at 3.6 µM;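 active = inhibition above the mean inhibition of all tested compounds plus 3 SD, cut at about 73% in these data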
Gli-Sufu antag: blocks Gli-Sufu signaling in a luciferase reporter. Sufu-KO-LIGHT fibroblasts, Gli luciferase reporter luminescence. 340,000 compounds, 0.74% hits. AID 588413. inhibition, % at 5 µM;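 active = inhibition above about 55%, limit read from the data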
Hits are given with their value; - = inactive; . = no result shown.

SMILES | SRC1 inh | SRC3 inh | COUP-TFII inh | SRC2 inh | NR5A2 inv ag | Gli-Sufu antag
COC1=C[C@H](C(=O)NCc2ccc(Br)cc2)C(C)C(c2ccccc2)CC1=O (stereo partly drawn) | . | . | - | - | . | .
CCOC(=O)CCSc1nc(C(C)(C)C)cc(C(F)(F)F)c1C#N | - | - | - | 69.9 | - | -
O=C1OCC2=C1C(c1ccc3c(c1)OCO3)c1cc3c(cc1O2)OCO3 (stereo not drawn) | - | - | - | - | - | -
C/C(=N/NC(=O)CN1CCN(Cc2ccccc2Cl)CC1)c1cccc(O)c1 | . | . | - | - | . | .
COc1cc(/C=N/NC(=Nc2ccc(C)cc2)c2nc3ccccc3s2)ccc1O | 84.3 | 84.8 | - | - | - | -
CCCN(CC(=O)Nc1ccccc1C)C(=O)CCl | - | - | - | 56 | - | -
CC(C)OC(=O)c1ccc(NCc2cc(O)ccc2O)cc1 | - | - | - | 59.7 | - | -
Fc1ccc(N=C2NN=C(c3cc(F)ccc3F)CS2)cc1 | - | - | - | - | - | -
Cc1cc2c(c(=O)o1)[C@@]1(C(=O)N(C)c3cccc(Br)c31)C1=C(CCCC1=O)O2 | . | . | - | - | . | .
O=C(CCN1C(=O)/C(=C/c2ccccc2Cl)SC1=S)NNC(=O)c1cccnc1 | - | - | - | - | - | -
CCOC(=O)CC1(O)CSc2nc(N)cc(=O)n21 (stereo not drawn) | . | . | - | - | . | .
CC(C)(C)[C@H]1COC(=O)[C@H](NC(=O)OCC2c3ccccc3-c3ccccc32)C/C=C\C[C@@H](CC(=O)N[C@H](CO)Cc2ccccc2)C(=O)N1 | - | - | - | - | - | -
CC(NC(=O)CCc1nnc(-c2ccc(-c3ccccc3)cc2)o1)c1nc2ccccc2[nH]1 (stereo not drawn) | - | - | - | 67 | - | -
Cc1ccccc1-c1ccc2c(c1)[C@@H]1C[C@H]3[C@@H](CN1CC2)[C@H](C)OC(c1ccccc1)N3C (stereo partly drawn) | . | . | - | - | . | .
NC(=O)CC(NC(=O)c1ccccc1)c1ccc(N2CCCCCCC2)c([N+](=O)[O-])c1 (stereo not drawn) | - | - | - | - | - | -
CCCCCc1ccc(OCCCC[n+]2ccccc2)c(CCCCC)c1 | - | - | . | . | - | 83
NC(=S)n1[nH]c(-c2ccc([N+](=O)[O-])cc2)c(N=Nc2ccc(Cl)cc2)c1=O | - | - | . | . | - | 60
C#CCCC(=O)Nc1sc2c(c1-c1nc3ccccc3s1)CCN(C(C)C)C2 | . | . | - | . | . | .
CCC(=O)c1cn(CC(=O)Nc2cccc(C)c2C)c2ccccc12 | - | - | - | - | - | 73
O=C(COc1ccc(S(=O)(=O)NC2CCCCC2)cc1)N1CCN(c2cccc(Cl)c2)CC1 | - | - | 57.2 | - | - | -
O=C(OCc1ccccc1)c1ccc(NCc2cc(O)ccc2O)cc1 | - | - | 55.8 | 83.1 | - | -
O=C(CCC1CCCC1)Nc1ccc(C(=O)NCc2cccnc2)cc1 | - | - | - | - | 74 | -
COc1ccc(CCN(C)c2ccc(S(=O)(=O)N3CCCC3)cc2[N+](=O)[O-])cc1OC | - | - | - | - | - | -
COc1ccc(N(C(=O)CCl)C(C(=O)NC2CCCCC2)c2cccnc2)cc1 (stereo not drawn) | - | 69.5 | - | 62.9 | - | -
COc1ccc(OCCN2CCN(S(=O)(=O)c3ccccc3C#N)CC2)cc1 | - | - | - | - | - | -
SMILES | SRC1 inh | SRC3 inh | COUP-TFII inh | SRC2 inh | NR5A2 inv ag | Gli-Sufu antag
S=C(NCCCCN(Cc1ccc(Cl)cc1)c1ccc(Br)cn1)NCCCc1cnc[nH]1 | - | - | - | - | 95.3 | .
O=C(N[C@H](C(=O)N1CCC[C@H]1C(=O)NCCc1ccccc1Cl)c1ccccc1)c1cccs1 | . | . | - | - | . | .
CCCCc1c(CCC)c(=N)c2ccccc2n1C | - | - | - | - | - | 76
CCN(CC)Cc1c(O)ccc2c([N+](=O)[O-])c(C)n(-c3ccc(OC)cc3)c12 | 60.9 | - | - | - | - | -
COc1ccc(S(=O)(=O)N2CCOCC2)cc1NC(=O)CCNC(=O)c1ccc([N+](=O)[O-])cc1 | - | - | - | - | 82 | -
CN(C)c1ccc(/C=C/c2ccc3ccccc3[n+]2C)cc1 | 62.8 | 70.1 | 71.5 | - | 97.3 | 87.1
COC(=O)[C@]12C[C@H](CC(=O)N3CCCC3)C(=O)N(Cc3cccc4ccccc34)C1=C[C@H](COCc1ccccc1)O[C@@H]2C | . | . | - | - | . | .
CN(C)C1CCN(Cc2cc(COCc3ccccc3)c3cccnc3c2O)C1 (stereo not drawn) | - | - | . | . | - | 57.0
COc1ccc(Br)cc1/C=C/C(=O)c1ccc(NC(C)=O)cc1 | - | 71.1 | - | 61.2 | - | -
CC(C)[C@H](NS(=O)(=O)c1ccc(F)cc1F)C(=O)N1CCC[C@H]1C(=O)NCCc1ccccc1Cl | . | . | - | - | . | .
COc1cc(C2C(C#N)=C(N)Oc3cc(N)ccc32)cc(OC)c1OC (stereo not drawn) | - | - | - | - | - | 55
NC(=O)c1cccc(-c2coc3c(C(=O)NCc4cccnc4)cccc23)c1 | - | - | - | - | - | .
COc1ccc(CC(=O)N2CCN(C(=O)c3ccc4nc(C)n(C5CCCC5)c4c3)CC2)cc1 | . | . | - | - | . | .
c1cc2ccn(CC3CC3)c2cc1-c1ccc2ccn(CC3CC3)c2c1 | . | . | - | - | . | .
CCOC(=O)Cc1csc2nc(-c3ccccc3)cn12 | . | . | - | - | . | .
COc1ccc(Cl)c(Cn2c(NCc3ccco3)nc3c2c(=O)n(C)c(=O)n3C)c1 | - | - | - | - | - | 70
NC(=O)c1ccc(N2CCN(c3ccccc3O)CC2)c([N+](=O)[O-])c1 | - | - | - | - | - | -
COc1cc(CN2CCN(CC#Cc3ccccc3)CC2CCO)cc(OC)c1 (stereo not drawn) | - | - | - | - | - | 56.8
COc1ccc(S(=O)(=O)N2CCOCC2)cc1NC(=O)CCNC(=O)c1ccc(Br)cc1 | - | - | - | 56.9 | 82.5 | -
Cc1ccc(S(=O)(=O)N2CCCc3nc(-c4ccccc4)ccc32)cc1 | . | . | - | - | . | .
CCCC(=O)Nc1ccc(C(=O)N/N=C/c2ccc([N+](=O)[O-])o2)cc1 | 65 | 71 | - | - | 83 | -
Cc1ccc(C(=O)Cn2nnc(-c3ccccc3)n2)cc1 | - | - | - | - | - | -
COc1ccc(N2CCN(CCNS(=O)(=O)c3c(C(C)C)cc(C(C)C)cc3C(C)C)CC2)cc1 | . | . | - | - | . | .
COC(=O)c1cn(CCOc2ccc(C)cc2)c2ccccc12 | - | - | - | - | - | -
Cc1nc2ccc(NS(=O)(=O)c3ccc4c(c3)OCCO4)cc2s1 | - | - | 65 | - | - | -
O=C(NC1CCCCC1)C(c1ccc(F)cc1)N(CCCN1CCOCC1)C(=O)c1ccc(CN2CCOCC2)o1 (stereo not drawn) | 93.0 | - | - | - | - | -
COC(=O)[C@]12CCCCC=C1N(Cc1ccc(OC)cc1)C(=O)[C@@H]2CC(=O)NCc1ccc(OC)c(OC)c1 | . | . | - | - | . | .
COc1ccc(OC)c(S(=O)(=O)N/N=C\c2ccc3c(c2)OCO3)c1 | - | - | - | - | - | -
